# Measured values: PubChem BioAssay (EPA / NIEHS)
# Active and inactive are the calls of the source. The calls were made as follows: active = hit-call score of the fitted dose curve at least 0.9, where 1 is the maximum; inactive = score below 0.9.
# Tests used:
# [1] = ATG_ISRE_CIS: Attagene CIS-FACTORIAL HepG2 Assay for human Interferon Regulatory Factor 1 (IRF1) binding to an Interferon-Stimulated Response Element (ISRE) (AID 2282948); settings: HepG2 ISRE cis-reporter (Attagene), mRNA transcription readout; actives raise or lower the signal
# Summary of the method: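 Transiently transfected HepG2 cells carrying cis-element reporter units, dosed 24 hours. Reporter mRNA quantified by RT-PCR, fluorescent primer extension, HpaI digestion and capillary electrophoresis. Bidirectional fitting relative to DMSO.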
# [2] = ATG_M_32_CIS: Attagene CIS-FACTORIAL HepG2 Assay for M32 Transcription Factor (Internal Marker) (AID 2282949); settings: HepG2 Attagene cis-factorial M32 reporter, mRNA; actives raise or lower the signal;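 also: background control marker of the multiplexed CIS panel rather than a real target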
# Summary of the method: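 HepG2 cells transiently transfected with multiplexed cis-regulated reporter units, dosed 24 h. Reporter mRNA quantified by RT-PCR, 6-FAM labelling, HpaI digestion and capillary electrophoresis; bidirectional fit vs DMSO.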
# [3] = ATG_M_06_CIS: Attagene CIS-FACTORIAL HepG2 Assay for M06 Transcription Factor (Internal Marker) (AID 2282950); settings: HepG2 Attagene CIS-FACTORIAL M06 internal marker reporter; actives raise or lower the signal
# Summary of the method: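 Measured 24 h post-dosing in transiently transfected HepG2 cells, this internal-marker endpoint reports reporter mRNA via RT-PCR with fluorescent primer extension and capillary electrophoresis. DMSO served as negative control and baseline for bidirectional fitting.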
# [4] = biological target: Hypoxia-inducible factor 1-alpha (Homo sapiens) (UniProt Q16665); assay: ATG_HIF1a_CIS: Attagene CIS-FACTORIAL HepG2 Assay for human Hypoxia Inducible Factor 1 (HIF1A) (AID 2282951); settings: HepG2 Attagene cis-factorial HIF1a reporter transcription; actives raise or lower the signal
# Summary of the method: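 Activity is fitted in both directions relative to DMSO. Reporter transcripts are read by RT-PCR, fluorescent primer extension and capillary electrophoresis after 24 h chemical treatment. The cells are HepG2 carrying transiently transfected cis-element-driven reporter units responding to endogenous factors.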
# [5] = biological target: Hepatocyte nuclear factor 6 (Homo sapiens) (UniProt Q9UBC0); assay: ATG_HNF6_CIS: Attagene CIS-FACTORIAL HepG2 Assay for human Hepatocyte Nuclear Factor 6 (HNF6) (AID 2282952); settings: HepG2 Attagene cis-factorial HNF6 reporter transcription; actives raise or lower the signal
# Summary of the method: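 Transiently transfected HepG2 cells expressing cis-regulated reporter transcription units were exposed to chemical for 24 h in a 24-well format. Reporter transcript abundance was determined by fluorescence capillary electrophoresis.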
# [6] = ATG_MRE_CIS: Attagene CIS-FACTORIAL HepG2 Assay for human Metal Responsive Element (MRE) (AID 2282954); settings: HepG2 MRE cis-reporter transcription, Attagene multiplex; actives raise or lower the signal
# Summary of the method: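 Transient MRTU transfection of HepG2 (FuGene 6); 24 h dosing; total RNA → oligo(dT) RT, PCR, 6-FAM primer extension, HpaI cut, CE. Bidirectional fit vs DMSO.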
# [7] = ATG_PBREM_CIS: Attagene CIS-FACTORIAL HepG2 Assay for human Phenobarbital-responsive Enhancer Module (PBREM) (AID 2282955); settings: HepG2 PBREM cis-reporter, Attagene multiplexed transcription; actives raise or lower the signal
# Summary of the method: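 Endogenous transcription factor activity was read from reporter transcripts in transiently transfected human HepG2 liver cells after 24 h dosing. RT-PCR products were fluorescently labelled, HpaI-cut and sized by capillary electrophoresis; activity fitted bidirectionally against DMSO baseline.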
# [8] = biological target: Paired box protein Pax-6 (Homo sapiens) (UniProt P26367); assay: ATG_Pax6_CIS: Attagene CIS-FACTORIAL HepG2 Assay for human Paired Box 6 (PAX6) (AID 2282956); settings: HepG2 CIS-FACTORIAL PAX6 reporter transcription, RNA readout; actives raise or lower the signal
# Summary of the method: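 HepG2 cells transiently transfected with cis-promoter-driven multiplexed reporter units sensing endogenous transcription factor activity; 24 h chemical exposure. Reporter mRNA quantified by RT-PCR, 6-FAM labelling, HpaI digestion and capillary electrophoresis; bidirectional fit versus DMSO baseline.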
# [9] = ATG_PXRE_CIS: Attagene CIS-FACTORIAL HepG2 Assay for human Pregnane X Receptor Element (PXRE) (AID 2282957); settings: HepG2 Attagene CIS-FACTORIAL PXRE reporter, mRNA; actives raise or lower the signal
# Summary of the method: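 Cis-element reporter mRNA in human hepatoma HepG2 cells is measured 24 h post-dosing by RT-PCR, primer-extension labeling and capillary electrophoresis; gain or loss of signal is fitted relative to DMSO.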
# [10] = ATG_RORE_CIS: Attagene CIS-FACTORIAL HepG2 Assay for human RAR-related Orphan Receptor Element (RORE) (AID 2282959); settings: HepG2 Attagene cis-factorial RORE reporter, mRNA; actives raise or lower the signal
# Summary of the method: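 RORE reporter transcripts reflecting endogenous factor activity were read after 24 h compound exposure of transfected HepG2 cells, using reverse transcription, PCR, fluorescent labelling and capillary electrophoresis sizing. Gain or loss fitted against DMSO.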
# [11] = ATG_Sox_CIS: Attagene CIS-FACTORIAL HepG2 Assay for human SRY-box transcription factor (SOX) (AID 2282960); settings: HepG2 Attagene cis-factorial SOX reporter, mRNA; actives raise or lower the signal
# Summary of the method: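 Reporter transcripts, measured by RT-PCR and capillary electrophoresis of labelled fragments, report endogenous SOX transcription factor activity. Transiently transfected human HepG2 cells receive chemical for 24 h; changes in either direction are fitted relative to DMSO.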
# [12] = biological target: Transcription factor Sp1 (Homo sapiens) (UniProt P08047); assay: ATG_Sp1_CIS: Attagene CIS-FACTORIAL HepG2 Assay for human Specificity Protein 1 (Sp1) (AID 2282961); settings: HepG2 Sp1 cis-reporter transcription, actives raise or lower the signal
# Summary of the method: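 Read-out is reporter transcript level, measured by RT-PCR and fluorescent capillary electrophoresis after 24 h chemical treatment. System: transiently transfected HepG2 cells reporting endogenous transcription factor activity; gain or loss fitted against DMSO baseline.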
# [13] = ATG_SREBP_CIS: Attagene CIS-FACTORIAL HepG2 Assay for human Sterol Regulatory Element Binding (SREBP) (AID 2282962); settings: HepG2 Attagene cis-factorial SREBP reporter, mRNA; actives raise or lower the signal
# Summary of the method: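 HepG2 cells transiently transfected with multiplexed cis-promoter reporter units sensing endogenous transcription factors; reporter mRNA measured 24 h after dosing by RT-PCR, 6-FAM labeling, HpaI digestion and capillary electrophoresis. Bidirectional fit versus DMSO.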
# [14] = biological target: Signal transducer and activator of transcription 3 (Homo sapiens) (UniProt P40763); assay: ATG_STAT3_CIS: Attagene CIS-FACTORIAL HepG2 Assay for human Signal Transducer and Activator of Transcription 3 (STAT3) (AID 2282963); settings: HepG2, Attagene cis-factorial STAT3 reporter transcription; actives raise or lower the signal
# Summary of the method: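 Endogenous STAT3-responsive cis-element activity was read in transiently transfected HepG2 cells after 24 h treatment. Reporter transcripts were quantified via RT-PCR and capillary electrophoresis, with DMSO as negative control and bidirectional curve fitting.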
# [15] = ATG_TA_CIS: Attagene CIS-FACTORIAL HepG2 Assay for human TA Basal Promoter (AID 2282964); settings: HepG2 Attagene CIS-factorial TA basal promoter reporter; actives raise or lower the signal
# Summary of the method: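 Cis-factorial format in HepG2: reporters report endogenous factors, not chimeric Gal4 fusions. After 24 h treatment, reporter transcripts were measured by RT-PCR-capillary electrophoresis fluorescence, analysed bidirectionally versus DMSO.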
# [16] = ATG_TCF_b_cat_CIS: Attagene CIS-FACTORIAL HepG2 Assay for human T-Cell-Factor with beta-catenin (TCF/b-cat) (AID 2282965); settings: HepG2 TCF/beta-catenin cis-reporter transcription, actives raise or lower the signal
# Summary of the method: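 Measured: reporter mRNA in HepG2 transiently transfected with cis-promoter reporter units, 24 h after chemical addition. Fitting was bidirectional, DMSO as negative control.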
# [17] = ATG_TAL_CIS: Attagene CIS-FACTORIAL HepG2 Assay for human TAL Basal Promoter (AID 2282966); settings: HepG2 Attagene cis-factorial TAL promoter reporter; actives raise or lower the signal;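 also: background control endpoint measuring basal TAL promoter reporter mRNA not a specific factor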
# Summary of the method: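 In this cell-based multiplex, HepG2 liver cells bearing cis-promoter reporter constructs are dosed for 24 hours. Total RNA is reverse-transcribed and amplified, labelled fragments are sized by capillary electrophoresis, and signal changes are fitted bidirectionally versus DMSO.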
# [18] = ATG_TGFb_CIS: Attagene CIS-FACTORIAL HepG2 Assay for human Transforming Growth Factor (TGF) (AID 2282967); settings: HepG2 Attagene CIS TGFb reporter, mRNA transcription; actives raise or lower the signal
# Summary of the method: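 Multiplexed cis-reporter HepG2 system, 24 h treatment; mRNA induction read by fluorescence after RT-PCR and CE; DMSO negative control, bidirectional curve fitting.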
# [19] = biological target: Heat shock factor protein 1 (Homo sapiens) (UniProt Q00613); assay: ATG_HSE_CIS: Attagene CIS-FACTORIAL HepG2 Assay for human Heat Shock Transcription Factor 1 (HSE) (AID 2282953); settings: HepG2 HSE cis-reporter, Attagene RNA transcription; actives raise or lower the signal
# Summary of the method: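 Reporter mRNA induction in HepG2 is measured 24 h after dosing, using transiently transfected multiplexed cis-regulated reporter units. Signal comes from capillary electrophoresis of labelled RT-PCR products, with DMSO as negative control.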
# [20] = ATG_PPRE_CIS: Attagene CIS-FACTORIAL HepG2 Assay for human Peroxisome Proliferator-activated Response Element (PPRE) (AID 2282958); settings: HepG2 PPRE cis-element reporter, Attagene transcription factor profiling; actives raise or lower the signal
# Summary of the method: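 Endogenous PPRE-driven transcription is measured in HepG2 cells carrying transfected multi-reporter constructs. Reporter transcripts are quantified by RT-PCR, HpaI digestion and capillary electrophoresis 24 h after dosing. DMSO baseline, bidirectional fit.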
# Chain of Transcription factor Sp1 (Homo sapiens) (P08047 whole entry, looked up): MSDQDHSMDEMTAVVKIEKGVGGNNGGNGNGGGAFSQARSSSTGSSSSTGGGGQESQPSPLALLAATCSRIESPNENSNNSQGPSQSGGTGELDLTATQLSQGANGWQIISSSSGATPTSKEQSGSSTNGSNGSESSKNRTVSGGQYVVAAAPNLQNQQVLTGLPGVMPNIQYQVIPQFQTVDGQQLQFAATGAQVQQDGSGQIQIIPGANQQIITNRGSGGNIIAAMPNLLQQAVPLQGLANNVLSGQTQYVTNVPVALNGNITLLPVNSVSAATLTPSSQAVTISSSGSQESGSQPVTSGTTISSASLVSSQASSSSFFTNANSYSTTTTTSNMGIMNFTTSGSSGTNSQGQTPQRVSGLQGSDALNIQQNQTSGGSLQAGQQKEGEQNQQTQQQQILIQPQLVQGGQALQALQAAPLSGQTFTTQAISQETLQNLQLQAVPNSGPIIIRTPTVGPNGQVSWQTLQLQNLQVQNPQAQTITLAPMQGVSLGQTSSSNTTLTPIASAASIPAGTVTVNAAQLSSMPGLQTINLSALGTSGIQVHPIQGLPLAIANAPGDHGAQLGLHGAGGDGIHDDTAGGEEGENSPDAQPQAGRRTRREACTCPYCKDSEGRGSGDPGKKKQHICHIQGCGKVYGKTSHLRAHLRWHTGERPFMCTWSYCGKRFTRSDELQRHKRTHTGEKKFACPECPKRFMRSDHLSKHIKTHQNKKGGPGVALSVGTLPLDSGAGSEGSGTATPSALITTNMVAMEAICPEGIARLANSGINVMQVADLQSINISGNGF
# Chain of Heat shock factor protein 1 (Homo sapiens) (Q00613 whole entry, looked up): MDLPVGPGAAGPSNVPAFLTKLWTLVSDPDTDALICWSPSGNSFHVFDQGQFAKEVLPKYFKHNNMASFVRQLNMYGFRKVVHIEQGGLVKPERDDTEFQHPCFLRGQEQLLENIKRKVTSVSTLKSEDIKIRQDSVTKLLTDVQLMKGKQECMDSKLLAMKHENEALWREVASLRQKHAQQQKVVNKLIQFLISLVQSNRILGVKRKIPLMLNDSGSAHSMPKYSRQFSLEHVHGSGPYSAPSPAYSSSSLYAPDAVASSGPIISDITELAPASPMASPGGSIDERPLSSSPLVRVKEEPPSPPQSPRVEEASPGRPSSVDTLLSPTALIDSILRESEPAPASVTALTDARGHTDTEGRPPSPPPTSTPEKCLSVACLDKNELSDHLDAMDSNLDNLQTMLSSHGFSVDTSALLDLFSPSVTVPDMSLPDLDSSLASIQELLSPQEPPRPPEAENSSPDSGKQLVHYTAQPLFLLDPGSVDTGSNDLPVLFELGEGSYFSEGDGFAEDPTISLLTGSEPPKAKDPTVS
# Chain of Signal transducer and activator of transcription 3 (Homo sapiens) (P40763 whole entry, looked up): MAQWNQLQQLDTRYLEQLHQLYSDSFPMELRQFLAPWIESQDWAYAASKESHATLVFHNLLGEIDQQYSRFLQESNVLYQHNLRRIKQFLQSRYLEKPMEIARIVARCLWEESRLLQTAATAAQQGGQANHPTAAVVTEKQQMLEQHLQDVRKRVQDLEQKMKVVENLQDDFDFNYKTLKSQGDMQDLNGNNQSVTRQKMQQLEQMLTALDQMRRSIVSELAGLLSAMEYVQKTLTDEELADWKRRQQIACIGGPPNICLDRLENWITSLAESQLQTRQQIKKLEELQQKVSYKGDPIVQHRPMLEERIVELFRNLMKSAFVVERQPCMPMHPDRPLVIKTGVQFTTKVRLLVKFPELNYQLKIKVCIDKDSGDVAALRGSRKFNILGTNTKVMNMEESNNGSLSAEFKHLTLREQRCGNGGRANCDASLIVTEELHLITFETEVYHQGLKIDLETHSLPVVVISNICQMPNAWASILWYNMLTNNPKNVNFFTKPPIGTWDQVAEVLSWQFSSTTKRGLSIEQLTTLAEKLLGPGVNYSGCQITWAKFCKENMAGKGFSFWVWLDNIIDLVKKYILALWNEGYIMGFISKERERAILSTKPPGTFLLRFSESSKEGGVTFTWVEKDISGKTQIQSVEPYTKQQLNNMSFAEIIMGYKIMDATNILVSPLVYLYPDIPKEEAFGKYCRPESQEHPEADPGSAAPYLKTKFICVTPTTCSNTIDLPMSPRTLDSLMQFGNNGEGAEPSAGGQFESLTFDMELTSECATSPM
# Chain of Paired box protein Pax-6 (Homo sapiens) (P26367 whole entry, looked up): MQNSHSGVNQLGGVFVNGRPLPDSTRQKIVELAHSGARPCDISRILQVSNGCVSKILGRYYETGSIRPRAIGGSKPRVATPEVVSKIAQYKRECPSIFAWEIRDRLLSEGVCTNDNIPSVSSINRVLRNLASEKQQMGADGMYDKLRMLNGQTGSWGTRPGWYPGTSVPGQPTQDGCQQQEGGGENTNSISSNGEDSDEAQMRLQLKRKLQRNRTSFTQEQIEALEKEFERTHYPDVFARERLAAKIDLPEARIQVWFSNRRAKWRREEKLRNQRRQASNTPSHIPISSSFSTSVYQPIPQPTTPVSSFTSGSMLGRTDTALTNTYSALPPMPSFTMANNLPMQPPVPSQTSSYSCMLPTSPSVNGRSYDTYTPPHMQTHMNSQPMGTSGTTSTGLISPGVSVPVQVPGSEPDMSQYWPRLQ
# Chain of Hepatocyte nuclear factor 6 (Homo sapiens) (Q9UBC0 whole entry, looked up): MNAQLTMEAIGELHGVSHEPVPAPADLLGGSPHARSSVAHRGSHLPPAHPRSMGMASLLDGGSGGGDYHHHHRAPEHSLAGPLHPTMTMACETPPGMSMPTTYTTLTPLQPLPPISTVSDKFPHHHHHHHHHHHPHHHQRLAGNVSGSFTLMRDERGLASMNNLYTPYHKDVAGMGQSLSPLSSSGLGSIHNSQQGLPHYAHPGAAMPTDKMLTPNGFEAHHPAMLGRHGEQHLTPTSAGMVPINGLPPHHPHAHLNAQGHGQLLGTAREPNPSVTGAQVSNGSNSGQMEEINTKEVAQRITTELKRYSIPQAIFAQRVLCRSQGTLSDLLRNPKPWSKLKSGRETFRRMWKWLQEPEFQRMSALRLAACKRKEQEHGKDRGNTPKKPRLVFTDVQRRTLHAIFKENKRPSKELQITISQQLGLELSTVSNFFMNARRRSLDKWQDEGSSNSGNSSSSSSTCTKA
# Chain of Hypoxia-inducible factor 1-alpha (Homo sapiens) (Q16665 whole entry, looked up): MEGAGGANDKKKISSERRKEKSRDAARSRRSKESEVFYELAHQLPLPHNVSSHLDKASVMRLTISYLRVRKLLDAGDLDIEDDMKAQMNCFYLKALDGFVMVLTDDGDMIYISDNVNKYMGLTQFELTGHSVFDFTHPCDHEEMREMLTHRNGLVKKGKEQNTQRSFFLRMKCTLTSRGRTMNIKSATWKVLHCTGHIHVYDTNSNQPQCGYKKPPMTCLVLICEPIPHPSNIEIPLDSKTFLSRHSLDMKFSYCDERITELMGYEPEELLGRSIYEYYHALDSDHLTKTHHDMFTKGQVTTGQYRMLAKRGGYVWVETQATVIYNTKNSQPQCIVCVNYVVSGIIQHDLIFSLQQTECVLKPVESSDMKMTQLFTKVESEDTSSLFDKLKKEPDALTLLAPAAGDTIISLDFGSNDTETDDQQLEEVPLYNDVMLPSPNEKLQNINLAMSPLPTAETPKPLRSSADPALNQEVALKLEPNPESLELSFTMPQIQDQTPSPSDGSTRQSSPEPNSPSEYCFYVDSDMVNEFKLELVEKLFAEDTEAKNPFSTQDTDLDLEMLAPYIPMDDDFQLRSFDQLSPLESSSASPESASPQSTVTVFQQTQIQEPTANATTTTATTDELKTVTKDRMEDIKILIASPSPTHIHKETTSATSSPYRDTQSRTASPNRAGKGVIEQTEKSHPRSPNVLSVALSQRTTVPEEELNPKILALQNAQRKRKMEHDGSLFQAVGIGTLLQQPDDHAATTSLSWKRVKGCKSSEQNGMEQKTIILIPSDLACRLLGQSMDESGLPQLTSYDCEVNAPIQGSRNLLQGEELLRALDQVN
structure (smiles),measurement,setting,value
CC(C)[C@@H]1CC[C@@H](C)C[C@H]1O,outcome,[1],inactive
same,outcome,[2],inactive
same,outcome,[3],inactive
same,outcome,[4],inactive
same,outcome,[5],inactive
same,outcome,[6],inactive
same,outcome,[7],inactive
same,outcome,[8],inactive
same,outcome,[9],inactive
same,outcome,[10],inactive
same,outcome,[11],inactive
same,outcome,[12],inactive
same,outcome,[13],inactive
same,outcome,[14],inactive
same,outcome,[15],inactive
same,outcome,[16],inactive
same,outcome,[17],inactive
same,outcome,[18],inactive
Clc1ccc(Nc2nnc(Cc3ccncc3)c3ccccc23)cc1,outcome,[1],inactive
same,outcome,[2],inactive
same,outcome,[3],inactive
same,AC50,[4],15.8 µM (active)
same,AC50,[5],17.9 µM (active)
same,AC50,[19],75.2 µM (active)
same,AC50,[6],27.6 µM (active)
same,AC50,[8],27 µM (active)
same,AC50,[9],1.45 µM (active)
same,outcome,[20],inactive
same,AC50,[10],15.8 µM (active)
same,outcome,[11],inactive
same,outcome,[13],inactive
same,outcome,[14],inactive
same,AC50,[15],23.2 µM (active)
same,AC50,[16],11 µM (active)
same,AC50,[17],11.2 µM (active)
same,outcome,[18],inactive
CCCCCCCCCC=CCC1CC(=O)OC1=O (stereo not drawn),outcome,[1],inactive
same,outcome,[2],inactive
same,outcome,[3],inactive
same,outcome,[4],inactive
same,outcome,[5],inactive
same,outcome,[19],inactive
same,outcome,[6],inactive
same,outcome,[8],inactive
same,outcome,[9],inactive
same,outcome,[10],inactive
same,outcome,[11],inactive
same,outcome,[12],inactive
same,AC50,[13],67.9 µM (active)
same,outcome,[14],inactive
same,outcome,[15],inactive
same,outcome,[16],inactive
same,outcome,[17],inactive
same,outcome,[18],inactive
CC(C)(C)c1ccc(CCC=O)cc1,outcome,[1],inactive
same,outcome,[2],inactive
same,outcome,[3],inactive
same,outcome,[4],inactive
same,outcome,[19],inactive
same,outcome,[6],inactive
same,outcome,[8],inactive
same,AC50,[9],22.3 µM (active)
same,outcome,[20],inactive
same,outcome,[10],inactive
same,outcome,[11],inactive
same,outcome,[12],inactive
same,outcome,[13],inactive
same,outcome,[14],inactive
same,outcome,[15],inactive
same,AC50,[16],162 µM (active)
same,outcome,[17],inactive
same,outcome,[18],inactive
FCOC(C(F)(F)F)C(F)(F)F,outcome,[1],inactive
same,outcome,[2],inactive
same,outcome,[3],inactive
same,outcome,[4],inactive
same,outcome,[19],inactive
same,outcome,[6],inactive
same,outcome,[7],inactive
same,outcome,[8],inactive
same,outcome,[9],inactive
same,outcome,[20],inactive
same,outcome,[10],inactive
same,outcome,[11],inactive
same,outcome,[12],inactive
same,outcome,[13],inactive
same,outcome,[14],inactive
same,outcome,[15],inactive
same,outcome,[16],inactive
same,outcome,[17],inactive
same,outcome,[18],inactive
C=CC(F)(F)C(F)(F)C(F)(F)C(F)(F)F,outcome,[1],inactive
same,outcome,[2],inactive
same,outcome,[3],inactive
same,outcome,[4],inactive
same,outcome,[19],inactive
same,outcome,[6],inactive
same,outcome,[7],inactive
same,outcome,[8],inactive
same,outcome,[9],inactive
same,outcome,[20],inactive
same,outcome,[10],inactive
same,outcome,[11],inactive
same,outcome,[13],inactive
same,outcome,[14],inactive
same,outcome,[15],inactive
same,outcome,[16],inactive
same,outcome,[17],inactive
same,outcome,[18],inactive
COC(=O)C(F)(F)C(F)(F)C(F)(F)F,outcome,[1],inactive
same,outcome,[2],inactive
same,outcome,[3],inactive
same,outcome,[4],inactive
same,outcome,[19],inactive
same,outcome,[6],inactive
same,outcome,[7],inactive
same,outcome,[8],inactive
same,outcome,[9],inactive
same,outcome,[20],inactive
same,outcome,[10],inactive
same,outcome,[11],inactive
same,outcome,[12],inactive
same,outcome,[13],inactive
same,outcome,[14],inactive
same,outcome,[15],inactive
same,outcome,[16],inactive
same,outcome,[17],inactive
same,outcome,[18],inactive
